The source of these data is PubChem BioAssay.

Values without a mark were called inactive. For some of these results: Potency and affinity values are given separately. Calls of active or inactive are those of the source. Unless noted, how the calls were made is not given here.

A short description of test [1]: antimalarial activity against Dd2 strain (AID 2302;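 active means growth inhibition above 50% at the single 2 µM test dose, taken to imply half-maximal potency below 2 µM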;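 further: 0% = DMSO untreated growth and 100% = chloroquine plus artemisinin killed control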). The settings on record: P. falciparum Dd2 in RBCs, LDH growth readout, 72 h; at 2 µM; stronger effect = higher value.
Test [2] in a line: HepG2 cytotoxicity, primary screen, cytotoxicity control for P. falciparum antimalarial project, cell-based, ATP luminescence (AID 2303;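 active means inhibition above 50%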;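 further: 0% = DMSO wells and 100% = digitonin-killed cells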). The following applies: HepG2 viability, 24-48 h, at 10 µM, stronger effect = higher value.
The target of test [3] is L-lactate dehydrogenase (Plasmodium falciparum (isolate CDC / Honduras)) (UniProt Q27743). Nature of the test: PfLDH activity inhibition – cell lysate, 3D7 strain, counter-screen for P. falciparum growth inhibition project (AID 2304).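 Further: 0% = vehicle and 100% = reference inhibitor.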 The following applies: P. falciparum 3D7 crude extract, LDH APAD/NBT absorbance; at 2 µM; stronger effect = higher value. For orientation: A counterscreen serves to expose hits that act by an unwanted route or on another target.
L-lactate dehydrogenase (Plasmodium falciparum (isolate CDC / Honduras)), sequence (Q27743 whole entry, looked up): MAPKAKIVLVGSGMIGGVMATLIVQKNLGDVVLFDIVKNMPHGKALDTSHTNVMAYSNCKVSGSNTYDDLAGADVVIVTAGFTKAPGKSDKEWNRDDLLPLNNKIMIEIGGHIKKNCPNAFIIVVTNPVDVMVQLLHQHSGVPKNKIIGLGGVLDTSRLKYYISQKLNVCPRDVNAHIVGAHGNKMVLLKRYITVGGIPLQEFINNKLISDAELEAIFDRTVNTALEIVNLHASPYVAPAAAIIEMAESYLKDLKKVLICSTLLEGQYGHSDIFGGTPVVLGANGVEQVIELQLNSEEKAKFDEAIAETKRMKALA

Test [4] in a line: inhibition of 3D7 malaria parasite growth – strain 3D7 (AID 2306).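 Further: 0% = DMSO wells and 100% = chloroquine plus artemisinin control wells.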 The following applies: P. falciparum 3D7 erythrocytic growth, LDH absorbance, 72 h; at 2 µM; stronger effect = higher value.
In test [5] the target is Calcium-dependent protein kinase 1 (Plasmodium falciparum (isolate 3D7)) (UniProt P62344). In words: PfCDPK1 kinase inhibitors, biochemical, TCAMS library (AID 1159585; cut-off not given, nearly all actives have IC50 up to about 0.98 µM;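 further: inhibitors leave more ATP so luminescence rises with inhibition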). The settings on record: recombinant PfCDPK1, Kinase-Glo ATP depletion luminescence.
Calcium-dependent protein kinase 1 (Plasmodium falciparum (isolate 3D7)), sequence (P62344 whole entry, looked up): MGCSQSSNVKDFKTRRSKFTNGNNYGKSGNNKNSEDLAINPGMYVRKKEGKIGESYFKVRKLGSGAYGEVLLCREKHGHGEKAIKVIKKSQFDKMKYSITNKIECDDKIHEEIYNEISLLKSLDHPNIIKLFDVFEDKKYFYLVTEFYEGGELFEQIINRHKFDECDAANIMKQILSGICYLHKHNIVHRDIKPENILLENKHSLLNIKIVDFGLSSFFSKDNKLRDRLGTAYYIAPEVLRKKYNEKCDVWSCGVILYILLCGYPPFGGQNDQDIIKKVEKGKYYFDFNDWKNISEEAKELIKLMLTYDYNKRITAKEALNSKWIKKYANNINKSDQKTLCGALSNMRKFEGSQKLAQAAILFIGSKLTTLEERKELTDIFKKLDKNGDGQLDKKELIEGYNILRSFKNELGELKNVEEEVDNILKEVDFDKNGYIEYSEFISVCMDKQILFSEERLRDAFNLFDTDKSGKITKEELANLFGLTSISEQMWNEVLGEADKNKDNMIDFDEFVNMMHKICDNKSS
In test [6] the target is Plasmodium falciparum protein kinase 6 (PK6, PF3D7_1337100) (UniProt Q8IDW1). Nature of the test: PfPK6 kinase inhibitors, biochemical, TCAMS library (AID 1159586). The settings on record: recombinant PfPK6, Kinase-Glo ATP depletion luminescence. On the technique in general: In Kinase-Glo more light means more ATP remaining.
Plasmodium falciparum protein kinase 6 (PK6, PF3D7_1337100), sequence (Q8IDW1 1-305): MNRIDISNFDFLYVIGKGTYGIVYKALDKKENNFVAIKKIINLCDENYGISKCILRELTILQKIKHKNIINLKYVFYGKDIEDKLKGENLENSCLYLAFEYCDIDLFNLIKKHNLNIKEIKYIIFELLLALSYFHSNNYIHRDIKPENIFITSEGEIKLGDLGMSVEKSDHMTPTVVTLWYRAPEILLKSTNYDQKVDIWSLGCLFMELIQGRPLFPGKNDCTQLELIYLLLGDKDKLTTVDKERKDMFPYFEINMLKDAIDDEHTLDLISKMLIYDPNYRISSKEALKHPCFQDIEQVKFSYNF
For test [7], the target named is Protein kinase 7 (PK7), Plasmodium falciparum 3D7 (PF3D7_0213400) (UniProt Q7YTF7). Nature of the test: inhibition of Plasmodium PK7 catalytic activity – biochemical, TCAMS antimalarial set, Kinase-Glo luminescence (AID 1159587). The following applies: recombinant PfPK7, Kinase-Glo ATP depletion luminescence.
Protein kinase 7 (PK7), Plasmodium falciparum 3D7 (PF3D7_0213400), sequence (Q7YTF7 1-343): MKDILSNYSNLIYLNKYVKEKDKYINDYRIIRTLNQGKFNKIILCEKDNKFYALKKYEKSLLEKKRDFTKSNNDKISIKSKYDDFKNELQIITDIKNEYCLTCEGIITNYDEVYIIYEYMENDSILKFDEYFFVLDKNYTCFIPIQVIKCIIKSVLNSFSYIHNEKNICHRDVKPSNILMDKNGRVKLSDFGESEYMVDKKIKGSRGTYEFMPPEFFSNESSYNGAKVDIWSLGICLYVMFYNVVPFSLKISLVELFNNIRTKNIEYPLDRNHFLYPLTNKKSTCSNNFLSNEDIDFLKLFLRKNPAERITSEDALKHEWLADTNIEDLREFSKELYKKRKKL
Test [8] concerns the target Calcium-dependent protein kinase 4 (Plasmodium falciparum (isolate 3D7)) (UniProt Q8IBS5). In words: PfCDPK4 kinase inhibitors, biochemical, TCAMS library (AID 1159588; cut-off not given, nearly all actives have IC50 up to about 0.91 µM). The following applies: recombinant PfCDPK4, Kinase-Glo ATP depletion luminescence.

Calcium-dependent protein kinase 4 (Plasmodium falciparum (isolate 3D7)), sequence (Q8IBS5 whole entry, looked up): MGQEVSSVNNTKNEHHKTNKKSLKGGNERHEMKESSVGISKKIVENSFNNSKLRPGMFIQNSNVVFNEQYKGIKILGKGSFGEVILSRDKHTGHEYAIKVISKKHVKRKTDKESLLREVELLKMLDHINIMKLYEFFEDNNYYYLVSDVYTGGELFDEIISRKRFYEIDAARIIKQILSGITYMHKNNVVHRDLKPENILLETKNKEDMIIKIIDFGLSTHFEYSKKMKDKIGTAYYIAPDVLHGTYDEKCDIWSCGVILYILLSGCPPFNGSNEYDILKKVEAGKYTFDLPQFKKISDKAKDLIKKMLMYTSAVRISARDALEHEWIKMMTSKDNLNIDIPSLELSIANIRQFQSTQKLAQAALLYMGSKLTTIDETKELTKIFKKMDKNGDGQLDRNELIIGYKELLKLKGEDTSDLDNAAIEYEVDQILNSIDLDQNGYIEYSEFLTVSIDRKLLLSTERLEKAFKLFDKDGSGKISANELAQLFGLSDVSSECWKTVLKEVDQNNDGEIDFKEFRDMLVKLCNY

Take `Cc1cccc2[nH]c(-c3ccc(-c4ccc(CN5CCC(CCN6CCCCC6)CC5)cc4)cc3)nc12`: the growth inhibition in test [1] and in test [4] was 100% (active) in each case. For the same compound, the inhibition (as a rule, the relative decrease from the control value, in per cent) in test [2] was 99% (active); in test [3], 6%. The result in test [5], in test [6], in test [7] and in test [8] was inactive.
On to `Nc1cc(-c2ccc3c(N)nccc3c2)ccc1Cl`, for which the growth inhibition was 4% in test [1] and 91% (active) in test [4]. Also, the results for the inhibition in test [2] and in test [3] were 1% and -2%, respectively. Also, the outcome in test [5], in test [6], in test [7] and in test [8] was inactive.
Consider `O=c1[nH]c(NCCCCCN2CCC(c3c[nH]c4ccccc34)CC2)ncc1Cc1ccc(Cl)c(Cl)c1`, for which the growth inhibition in test [1] was 8%; in test [4], 94% (active). Besides, the inhibition in test [2] is 21%; in test [3], -4%. The result in test [5], in test [6], in test [7] and in test [8] was inactive.
Regarding `Cc1ccc(S(=O)(=O)/N=C(\N)NC(N)=O)cc1`, the growth inhibition in test [1] is 2%; in test [4], 94% (active). Besides, the values for the inhibition in test [2] and in test [3] were 26% and 1%, respectively. Also, the result in test [5], in test [6], in test [7] and in test [8] was inactive.
As to `O=C(Nc1cc(Cl)cc(Cl)c1)c1cc(Cl)c(=O)n(Cc2cccc(Cl)c2)c1`, the growth inhibition in test [1] was 62% (active); in test [4], 100% (active). Besides, the inhibition in test [2] was 8%; in test [3] it was 2%. Also, the outcome in test [5], in test [6], in test [7] and in test [8] was inactive.
For the compound `O=C(c1ccc(-c2cnc3[nH]cc(-c4ccc(C(=O)N5CCOCC5)cc4)c3c2)cc1)N1CCOCC1`, the growth inhibition in test [1] is -3%; in test [4], 91% (active). The inhibition in test [2] is 19%; in test [3] it was -4%. Besides, the result in test [5], in test [6], in test [7] and in test [8] was inactive.
`COc1ccc(Nc2nccc(NCCNC(=O)Nc3ccccc3F)n2)cc1`: the growth inhibition was 4% in test [1] and 85% (active) in test [4]. Besides, the inhibition in test [2] was 4%; in test [3] it was 1%. Moreover, the result in test [5], in test [6], in test [7] and in test [8] was inactive.
Turning to `CO/C(=C\C=C\c1cc2cc(Cl)c(Cl)cc2[nH]1)C(=O)NCCCN1CCN(c2cccc(OCC(=O)Nc3ccccc3)c2)CC1`, the growth inhibition is 81% (active) in test [1] and 100% (active) in test [4]. The inhibition in test [2] is 49%; in test [3], -1%. The result in test [5], in test [6], in test [7] and in test [8] was inactive.
As for `NC(N)=NC(=O)Nc1cc(Br)c(Br)c(Br)c1`, the growth inhibition in test [1] was 89% (active); in test [4], 101% (active). The inhibition was 0% in test [2] and 1% in test [3]. The result in test [5], in test [6], in test [7] and in test [8] was inactive.
Turning to `CC(=O)N(C)c1cccc(C(=O)Nc2cccc(-c3cccc(-c4nc5c(C)cccc5[nH]4)c3)c2)c1`, the growth inhibition in test [1] was 41%; in test [4] it was 89% (active). In addition, the inhibition is 15% in test [2] and -9% in test [3]. Also, the result in test [5], in test [6], in test [7] and in test [8] was inactive.
As to `COc1ccc(COc2c(OC)cc(Cc3cnc(N)nc3N)cc2OC)cc1`, the growth inhibition in test [1] was 23%; in test [4] it was 90% (active). In addition, the inhibition in test [2] was 5%; in test [3], 1%. In addition, the outcome in test [5], in test [6], in test [7] and in test [8] was inactive.
Take `Clc1ccc(CNCC2CCN(CC3CCCCC3)CC2)cc1Cl`: the growth inhibition in test [1] was 6%; in test [4], 92% (active). For the same compound, the inhibition is 18% in test [2] and 4% in test [3]. In addition, the outcome in test [5], in test [6], in test [7] and in test [8] was inactive.
Take `CCN1CCc2nc3ccccc3c(C(=O)Nc3ccc(C#N)cc3)c2C1`: the values for the growth inhibition in test [1] and in test [4] were 72% (active) and 99% (active), respectively. The inhibition in test [2] is 24%; in test [3] it was -1%. Besides, the result in test [5], in test [6], in test [7] and in test [8] was inactive.
In the case of `COc1ccccc1-c1ccc(CNC(=O)C(CN2CCN(C)CC2)c2ccccc2)cc1` (stereo not given), the results for the growth inhibition in test [1] and in test [4] were 4% and 90% (active), respectively. Further, the inhibition in test [2] was 3%; in test [3], 2%. Besides, the result in test [5], in test [6], in test [7] and in test [8] was inactive.
Consider `O=C(NCC1CCN(Cc2cccc(C(F)(F)F)c2)C1)c1cc(-c2cccc(F)c2)cs1` (stereo not given), for which the growth inhibition was 5% in test [1] and 87% (active) in test [4]. The inhibition in test [2] is 19%; in test [3], -3%. The result in test [5], in test [6], in test [7] and in test [8] was inactive.
With `CC1(C)N=C(N)N=C(N)N1OCCCOc1ccccc1N`, the growth inhibition was 95% (active) in test [1] and 93% (active) in test [4]. In addition, the values for the inhibition in test [2] and in test [3] were 70% (active) and 8%, respectively. Also, the outcome in test [5], in test [6], in test [7] and in test [8] was inactive.
`O=C(N[C@H]1CCCC[C@H]1C(=O)O)c1ccccc1`: the growth inhibition in test [1] was 3%; in test [4], 95% (active). For the same compound, the inhibition in test [2] is 7%; in test [3], -5%. Also, the result in test [5], in test [6], in test [7] and in test [8] was inactive.
As to `COC(=O)c1cc(C(O)CNC(C)CCc2cccc(F)c2)ccc1O` (stereo not given), the growth inhibition was 77% (active) in test [1] and 94% (active) in test [4]. For the same compound, the values for the inhibition in test [2] and in test [3] were 38% and -2%, respectively. For the same compound, the result in test [5], in test [6], in test [7] and in test [8] was inactive.
Take `Cn1cncc1CCN(Cc1ccc(-c2ccc(C(F)(F)F)cc2)cc1)C(=O)Cn1c(CCc2cccc(F)c2F)cc(=O)c2cccnc21`: the growth inhibition is 97% (active) in test [1] and 100% (active) in test [4]. The inhibition in test [2] is 44%; in test [3] it was -2%. Moreover, the outcome in test [5], in test [6], in test [7] and in test [8] was inactive.
Regarding `COc1ccc2c(=O)c(I)c(C)[nH]c2c1`, the growth inhibition in test [1] and in test [4] was 96% (active) in each case. In addition, the inhibition in test [2] is 27%; in test [3] it was 4%. In addition, the result in test [5], in test [6], in test [7] and in test [8] was inactive.
